In PubChem BioAssay (NCI):
The panel holds about 79,000 compounds, 15% with a hit somewhere; the sample as a whole holds those more often. Calls of active or inactive are those of the source. No stated cut-off is given here; in the data, active means growth inhibition above about 70%; inactive means the rest.

Experiments:
[1] = NCI Yeast Anticancer Drug Screen. Data for the rad50 strain (AID 155);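 further: 0% = growth of vehicle-only cultures of the same strain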; conditions: S. cerevisiae rad50 strain growth inhibition; at 50.0 µM; hits give high values
Procedure, shortened: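 DNA repair mutant yeast, compound exposure, growth read-out; inhibition is taken relative to vehicle.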

[2] = NCI Yeast Anticancer Drug Screen. Data for the mec2-1 strain (AID 157); conditions: S. cerevisiae mec2-1 strain, at 50.0 µM, hits give high values
Procedure, shortened: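 Each compound was tested on mec2-1 yeast, a strain altered in DNA damage repair or cell cycle control. Growth inhibition is reported relative to vehicle.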

[3] = NCI Yeast Anticancer Drug Screen. Data for the sgs1 mgt1 strain (AID 161);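 further: 0% = growth of cultures given vehicle only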; conditions: S. cerevisiae sgs1 mgt1 strain, at 50.0 µM, hits give high values
Procedure, shortened: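 Read-out: growth inhibition vs vehicle controls. Cells: mutant yeast strain deficient in DNA damage repair.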

[4] = NCI Yeast Anticancer Drug Screen. Data for the cln2 rad14 strain (AID 165);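 further: 0% = growth equal to vehicle treated cultures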; conditions: S. cerevisiae cln2 rad14 strain, at 50.0 µM, hits give high values
Procedure, shortened: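 Test compounds were added to cln2 rad14 yeast cultures; inhibition of growth was then determined by comparison with vehicle treatment.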

[5] = NCI Yeast Anticancer Drug Screen. Data for the bub3 strain (AID 167); conditions: S. cerevisiae bub3 mutant strain, at 50.0 µM, hits give high values
Procedure, shortened: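 In this screen, a yeast mutant lacking normal mitotic checkpoint function is challenged with compound. Relative growth versus vehicle gives the inhibition value.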

[6] = NCI Yeast Anticancer Drug Screen. Data for the mlh1 rad18 strain (AID 175); conditions: S. cerevisiae mlh1 rad18 strain growth inhibition; at 50.0 µM; hits give high values
Procedure, shortened: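 Inhibition values reflect reduced growth of mutant yeast versus vehicle-treated controls following compound exposure; the mutations affect DNA damage repair.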

Measured: growth inhibition

CC1=C(O)c2ccccc2C(=O)C1=O
inactive: [1] 25.4% | [2] 16.8% | [3] 40.3% | [4] 36.2% | [5] 12.8% | [6] 23.8%

Cn1c2c(c3ccccc31)CC1c3c(c4ccccc4n3C)CC21 (stereo not given)
inactive: [1] -79% | [2] -51% | [3] -49% | [4] -26.2% | [5] -18.6% | [6] -45.4%

COc1cc2nncc(Sc3cnnc4ccccc34)c2cc1OC
inactive: [1] 19.1% | [2] 29.6% | [3] 18.6% | [4] 13.3% | [5] 36% | [6] 35.6%

CCCCCC(Oc1ccc(Cl)cc1Cl)C(=O)O (stereo not given)
active: [1] 96.7% | [2] 85.6% | [3] 97.5% | [4] 93% | [5] 91.2% | [6] 93.5%

Cc1cc2c(C(C)C)c(O)c(O)c(C=Nc3cccc(O)c3)c2c(O)c1-c1c(C)cc2c(C(C)C)c(O)c(O)c(C=Nc3cccc(O)c3)c2c1O
inactive: [1] 27.8% | [2] 26% | [3] 44% | [4] 46.1% | [5] 50.8% | [6] 58.3%

Cc1c(Br)c(C)[n+]([O-])n1O
inactive: [1] 4% | [2] 8.75% | [3] 5.05% | [4] -17% | [5] 26.4% | [6] 0.2%

COc1ccc(C(=O)O[C@@H]2CCN3CC[C@H](C)[C@H]23)cc1
inactive: [1] 7.4% | [2] -22.5% | [3] 7.3% | [4] 12.7% | [5] -6.35% | [6] -74.8%

Cc1cc(C)c(C2[C@H]3C(=O)N(c4ccc(Cc5ccc(N6C(=O)[C@@H]7ON(c8ccccc8)C(c8c(C)cc(C)cc8C)[C@@H]7C6=O)cc5)cc4)C(=O)[C@H]3ON2c2ccccc2)c(C)c1 (stereo not given in full)
inactive: [1] 27.6% | [2] 31.8% | [3] 19.8% | [4] 25.2% | [5] 29.4% | [6] 24.2%

OCCN(Cc1ccccc1)C(c1ccccc1)C(O)c1ccccc1 (stereo not given)
inactive: [1] -2.8% | [2] 7.65% | [3] 24.2% | [4] 29.2% | [5] 1.7% | [6] 1.3%

Cc1nc(N)nc(C)c1Cl
inactive: [1] -2.15% | [2] 3.4% | [3] 3.85% | [4] 5.2% | [5] -5.9% | [6] -1.85%

NNc1cc(S(=O)(=O)O)cc(C(=O)O)c1O
inactive: [1] 14.5% | [2] 49% | [3] 31.4% | [4] -1.65% | [5] 42.1% | [6] 39.9%

CCC[CH2][Sn]([CH2]CCC)([O]C(=O)c1ccc(OC)c(OC)c1OC)[O][Sn]([CH2]CCC)([CH2]CCC)[O]C(=O)c1ccc(OC)c(OC)c1OC
active: [1] 85.7% | [2] 85% | [3] 86.3% | [4] 85.2% | [5] 87.2% | [6] 86.3%

O=C(Nc1cccc2c1C(=O)c1cc(Cl)ccc1C2=O)c1ccccc1
inactive: [1] -2.7% | [2] 0.1% | [3] 4% | [4] -38.9% | [5] 5% | [6] -2.3%

O=C(O)C(Br)C1(Br)c2ccccc2-c2ccccc21 (stereo not given)
active: [1] 99.3% | [2] 99.7% | [3] 99.7% | [4] 95.4% | [5] 97.3% | [6] 99.6%

COc1ccc(C(O)CNC(=O)c2ccccc2)cc1 (stereo not given)
inactive: [1] 11.7% | [2] -4.4% | [3] 12.5% | [4] -7.2% | [5] -2.15% | [6] -60%

O=c1[nH]cc(COCC(F)(F)C(F)(F)C(F)(F)C(F)F)c(=O)[nH]1
inactive: [1] -1.35% | [2] -14.9% | [3] -3.7% | [4] 0.5% | [5] -17.5% | [6] 1.2%

CN1CCC/C1=N\c1ncn[nH]1
inactive: [1] 3.3% | [2] -21.1% | [3] -4.45% | [4] -65.3% | [5] -8.5% | [6] -2.85%

COC(=O)/C(=C\c1ccccc1N)c1cc2c(cc1Br)OCO2
active: [1] 84.2% | [3] 82.4%
inactive: [2] 40.2% | [4] 41.4% | [5] 44.3% | [6] 68.1%

Cc1cc2c(cc1C)NC1=C(N2)OC(c2cccc(O)c2)C1=O (stereo not given)
inactive: [1] 1.9% | [2] -16.9% | [3] 1.55% | [4] 4.4% | [5] -31.4% | [6] 11.8%

CCOC(=O)C1SC(=S)N(c2ccccc2)C1N (stereo not given)
inactive: [1] -3.75% | [2] 14.6% | [3] 39.8% | [4] -11.6% | [5] -4.45% | [6] 11.8%

C=C(CC[C@@H](C)[C@H]1CC[C@@]2(C)C3=C(CC[C@]12C)[C@@]1(C)CC[C@H](O)[C@@H](C)C1CC3)C(C)C (stereo not given in full)
inactive: [1] 10.4% | [2] 2.8% | [3] 45.2% | [4] 37.8% | [5] 14.6%
active: [6] 71.5%

CCOC(CSc1cc(C)c2ccccc2n1)OCC
inactive: [1] 14.1% | [2] -0.05% | [3] -11.2% | [4] 3.35% | [5] 0.2% | [6] -15.2%

CCOC(=O)CCCN
inactive: [1] -8.45% | [2] -3% | [3] -6.95% | [4] 56.7% | [5] -39.8% | [6] -16.1%

O=C(COc1cccc(Cl)c1)Nc1ccc(Cl)cc1
inactive: [1] -0.5% | [2] -26.7% | [3] -18.9% | [4] -13.8% | [5] 17.4% | [6] 4.3%

CCCC(=O)c1cc(-c2cc(C(=O)CCC)nc(N)n2)nc(N)n1
inactive: [1] 3.65% | [2] -3.4% | [3] 3.1% | [4] -15.9% | [5] -7.1% | [6] -0.4%

CCN(CC)CC(O)CN1CCCc2ccccc21 (stereo not given)
inactive: [1] -9.4% | [2] 1.5% | [3] 0.6% | [4] -5.4% | [5] 7.85% | [6] -13.4%

CC(C)=CCC/C(C)=C/CO
inactive: [1] -48.8% | [2] -27.8% | [3] -3.55% | [4] 35.1% | [5] -47.8% | [6] -14.2%

COc1ccc(N=C2C(=Nc3ccc(OC)cc3)N(S(=O)(=O)c3ccccc3)C(=S)N2c2ccc(OC)cc2)cc1
inactive: [1] -11.8% | [2] -35% | [3] -35.5% | [4] -23.9% | [5] 0.2% | [6] -26.1%

CC(=O)Nc1ccc2c(c1)Cc1ccc(S(C)(=O)=O)cc1-2
inactive: [1] 23.9% | [2] -7.15% | [3] 10.9% | [4] 6.9% | [5] 0.65% | [6] 44.1%

CC(C)CN1CC(=O)N2Cc3ccccc3CN2C(=O)C1
inactive: [1] -28.6% | [2] -10.2% | [3] -17.4% | [4] -4.95% | [5] -1.3% | [6] -2.5%

CCCCN(C=O)c1ccccc1
inactive: [1] 3.15% | [2] 9.65% | [3] 2.95% | [4] 7.15% | [5] -8.45% | [6] 27.9%

CC(C)[C@@H](C)[C@@]1(C)C[C@@H]1[C@@H](C)[C@H]1CC[C@@H]([C@@H]2CC=C3C[C@@H](O)CC[C@]3(C)C2=O)[C@]1(C)CCO
inactive: [1] 13.9% | [2] 9.65% | [3] 19.3% | [4] -17.9% | [5] -7.35% | [6] -3.35%

COc1cc(C(=O)OCCOC(=O)c2ccc(O)c(OC)c2)ccc1O
inactive: [1] 45.4% | [2] 13.8% | [3] 25.4% | [4] -25.5% | [5] 51.7% | [6] 40.5%

O=C(O)c1ccc2ccccc2c1C(=O)O
inactive: [1] 6.4% | [2] -1.6% | [3] 0.25% | [4] -6.55% | [5] -2.2% | [6] -1.7%

c1ccc2c(c1)c1c(n2CCOCCN2CCCCC2)CCCC1
inactive: [1] 33.9% | [2] 19.9% | [3] 29.3% | [4] 28.1% | [5] 28.4% | [6] 19.8%

CSc1cc(C)c(C#N)c(SC)n1
inactive: [1] -32.6% | [2] -32.1% | [3] -12.9% | [4] -5.7% | [5] 0.05% | [6] -12.4%

COC(=O)C1CN=CN1CCc1ccccc1 (stereo not given)
inactive: [1] -2.05% | [2] -10.6% | [3] 5.25% | [4] 12.4% | [5] 2.5% | [6] 45.8%

Cc1cc(C)c(NC(=O)Nc2ccc(C(Cl)(Cl)Cl)cc2)c(C)c1
inactive: [1] 4.9% | [2] 11.5% | [3] 8.8% | [4] 7% | [5] 2.9% | [6] 2.8%

CCOC(=O)C(CNCc1ccccc1)(c1ccccc1)c1ccccc1
inactive: [1] -6.5% | [2] -4.85% | [3] -23.9% | [4] -31.3% | [5] 9.95% | [6] 2.45%

COc1ccc(Cc2nnc(SC)n2-c2ccc(F)cc2)cc1OC
inactive: [1] 8.7% | [2] -8.25% | [3] 21% | [4] 6.15% | [5] 25.2% | [6] 16.6%
